Screens deposited in PubChem BioAssay by National Center for Advancing Translational Sciences (NCATS).
Pol iota inh: qHTS for Inhibitors of Polymerase Iota. DNA polymerase iota (Homo sapiens), Q9UNA4. Pol iota fluorescent replication assay, 10 min. Potency, µM (titrated, usually from 115 µM), inactives show at the highest dose activity, negative = inhibition, most hits filed as inhibitors. 390,000 compounds, 1% hits. AID 588590, 2011
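Pol iota at 10 nM preincubated 15 min with compounds at room temperature; reaction started with fluorescent substrate, 50 nM final. Fluorescence read kinetically at 0 and 10 min; buffer-only wells as negative control.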
L3MBTL1 block: qHTS Assay for the Inhibitors of L3MBTL1. 230,000 compounds, 0.66% hits. Lethal(3)malignant brain tumor-like protein 1 (Homo sapiens), Q9Y468. AlphaScreen L3MBTL1–H3K9me1 peptide binding. Potency, µM (top dose mostly 57.1 µM), for the others: at the highest dose activity, negative = inhibition, usual class: inhibitors; note: % is set by controls: 0 for no effect and ±100 for the full control effect; nearly all actives have a fitted effect of over 60% in size
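Read-out is AlphaScreen signal from streptavidin donor and nickel chelate acceptor beads (10 ug/mL final each) bridging L3MBTL1 (50 nM) and biotinylated K9-monomethylated H3(1-15) peptide (75 nM), after 30 min compound exposure at room temperature.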
Pol eta inh: qHTS for Inhibitors of Polymerase Eta; recombinant Pol eta, fluorescent DNA replication assay; Potency, µM (highest dose often 114 µM), for inactives: at the highest dose activity change, negative = inhibition, most hits filed as inhibitors; 390,000 compounds, 1.2% hits; AID 588591, 2011; note: % is set by controls: 0 for no effect and ±100 for the full control effect
Target sequence (Q9Y253 whole entry, looked up): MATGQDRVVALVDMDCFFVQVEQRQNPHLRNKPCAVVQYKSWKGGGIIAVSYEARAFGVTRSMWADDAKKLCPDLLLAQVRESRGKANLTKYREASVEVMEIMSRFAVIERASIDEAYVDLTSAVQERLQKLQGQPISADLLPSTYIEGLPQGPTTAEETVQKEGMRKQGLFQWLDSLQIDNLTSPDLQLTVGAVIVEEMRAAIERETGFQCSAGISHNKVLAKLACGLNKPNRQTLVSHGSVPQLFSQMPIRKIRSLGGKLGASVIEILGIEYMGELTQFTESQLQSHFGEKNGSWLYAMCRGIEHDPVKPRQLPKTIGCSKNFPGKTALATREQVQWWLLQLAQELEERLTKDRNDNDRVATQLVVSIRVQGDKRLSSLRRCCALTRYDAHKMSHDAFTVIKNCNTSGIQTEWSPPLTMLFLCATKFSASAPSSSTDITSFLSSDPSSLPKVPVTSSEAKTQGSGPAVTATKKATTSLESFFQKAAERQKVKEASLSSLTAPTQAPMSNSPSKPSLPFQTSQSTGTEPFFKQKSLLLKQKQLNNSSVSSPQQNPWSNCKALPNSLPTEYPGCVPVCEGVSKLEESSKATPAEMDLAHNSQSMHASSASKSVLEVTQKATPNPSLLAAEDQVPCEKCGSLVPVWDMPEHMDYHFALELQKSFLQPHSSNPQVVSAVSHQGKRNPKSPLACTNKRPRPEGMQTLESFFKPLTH
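Pol eta at 10 nM preincubated with compounds 15 min at room temperature; reaction started with fluorescent substrate (50 nM final) and read kinetically at 0 and 10 min.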
Pol beta inh: qHTS Assay for Inhibitors of DNA Polymerase Beta; P06746; Pol beta primer extension/strand displacement, fluorescence kinetic; 340,000 compounds, 1.3% hits; Potency, µM (titrated, usually from 114 µM), for inactives: at the highest dose activity change, negative = inhibition, usual class: inhibitors; note: % is set by controls: 0 for no effect and ±100 for the full control effect
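Values derive from four-parameter Hill fits of normalized kinetic data: reads at 0 and 10 min following addition of 50 nM substrate to 10 nM Pol beta preincubated 15 min with compound.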
POLK inh: qHTS for Inhibitors of Polymerase Kappa; DNA polymerase kappa (Homo sapiens), Q9UBT6; purified Pol kappa, fluorescent DNA synthesis assay, 10 min; Potency, µM (top dose mostly 107 µM), without a hit: at the highest dose activity, negative = inhibition, hits mostly inhibitors; 400,000 compounds, 0.53% hits; AID 588579, 2011; note: % is set by controls: 0 for no effect and ±100 for the full control effect
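First, compounds were pin-transferred onto 10 nM Pol kappa. After 15 min at room temperature, substrate was added to 50 nM final. Fluorescence was then measured kinetically at 0 and 10 min.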
Starred values were filed as active, the others as inactive; ? = inconclusive; . = no result given; ! = repeats disagree; [ ] = remark or other dose. In the library only some 2.4% were active in any assay of this set; here they are far more common. Calls come from the whole dose curve; as a rule, active = well fitted curve in the direction sought with a large enough effect; inconclusive = small, poorly fitted or top-dose-only effect, or another doubt; inactive = no such curve, though single readings can be large; an effect the other way counts as inactive or inconclusive. Potency is the fitted concentration of half-maximal effect.

SMILES | Pol iota inh | L3MBTL1 block | Pol eta inh | Pol beta inh | POLK inh
Cc1ccc(/C=[N+](\[O-])c2ccc(N(C)C)cc2)c2nsnc12 | 50µM* | ? | -1% | ? | -16%
Cc1nn2c(=O)cc(COC(=O)c3cccc(NC(=O)c4ccc(C(C)(C)C)cc4)c3)nc2s1 | 14% | . | -8% | -2% | -2%[60.1 µM]
CC(C)C[C@H](NC(=O)[C@H](C)NC(=O)CNC(=O)[C@H](CCCCN)NC(=O)[C@H](CCCN=C(N)N)NC(=O)[C@H](C)NC(=O)[C@H](Cc1ccccc1)NC(=O)[C@@H](N)CCCN=C(N)N)C(=O)N[C@@H](CCCN=C(N)N)C(=O)N[C@@H](CCC(N)=O)C(=O)N[C@@H](CCCCN)C(=O)N[C@@H](CC(N)=O)C(=O)N[C@H](C(N)=O)C(C)C | . | . | . | . | -11%[60.1 µM]
O=C(NCC(c1ccco1)S(=O)(=O)c1cccs1)c1ccc(F)c(F)c1 (configuration not stated) | 36% | . | -13% | 15% | -4%[60.1 µM]
O=C(COC(=O)c1ccccc1C(=O)c1ccccc1)Nc1cccc([N+](=O)[O-])c1 | -20% | -3% | -17% | 3% | -10%[60.1 µM]
CC1CCCC(NC(=O)COC(=O)c2ccc([N+](=O)[O-])o2)C1C (configuration not stated) | ? | -26% | -9% | . | -24%
NC(=O)c1c(NC(=O)c2ccncc2)sc2c1CCCC2 | 5% | . | 6% | -24% | 0%
COc1cc(C(c2c(C)[nH][nH]c2=O)c2c(C)[nH][nH]c2=O)cc(OC)c1OC | 8.9µM* | -9% | -17% | 20% | -6%
CN(C)CCNc1ccc2nnn3c4ccc(O)cc4c(=O)c1c23 | ? | . | ? | . | -42%
COc1cc(=O)n2c(-c3ccccc3)csc2n1 | 3% | 1% | -13% | -9% | -5%
CCN(C(=O)COC(=O)c1ccc([N+](=O)[O-])o1)C1CCCCC1 | ? | -5% | 89µM* | . | ?
O=C(Cn1nnc(-c2ccc(F)cc2)n1)Nc1cccc(S(=O)(=O)N2CCCC2)c1 | 6% | -2% | ? | . | -14%
CCOC(=O)c1sc2nc3c(SCC(=O)O)cc(C(=O)c4ccccc4O)cn3c(=O)c2c1C | ? | ? | ? | 3.2µM* | -24%
O=C(Cc1cccs1)Nc1nnc(SCc2ccc(Br)cc2)s1 | ? | -12% | ? | 32µM* | ?
Cc1nn(-c2ccccc2)c2nc(N)c(C#N)c(-c3ccc(O)c(O)c3)c12 | ? | . | 50µM* | ? | -3%
CCOC(=O)C1=C(COc2ccccc2)NC(=O)NC1c1cccc([N+](=O)[O-])c1 (configuration not stated) | 40µM* | -3% | 6% | 3% | -5%
Oc1ccc(/C=N/N2CCOCC2)c(O)c1O | 121% | 14µM* | -21% | ? | ?
O=C(O)c1ccc(CSc2nc(-c3ccc(Cl)cc3)cc(C(F)(F)F)n2)cc1 | ? | -14% | -7% | 89µM* | -13%
O=C1ON=C(c2ccccc2)/C1=C/c1ccco1 | 22µM* | 28µM* | ? | 25µM* | 28µM*
CCOc1ccccc1N1C(=O)c2ccccc2N/C1=C\N1CCN(C(=O)c2ccco2)CC1 | 24% | . | . | . | 6%
CCOC(=O)c1nc2sc(C)c(C)c2c(=O)[nH]1 | 68% | 2% | -11% | 32% | 12%
COc1ccc(Cc2nnc(N/N=C/c3ccc(O)cc3O)[nH]c2=O)cc1OC | 2% | 3.5µM* | -13% | ? | -3%
CC(C)N=c1scc(-c2ccco2)n1/N=C/c1ccc(O)c(O)c1 | -17% | ? | -12% | ? | -15%
CCOC(=O)c1c(C)oc2ncnc(Nc3ccc(OC)c(OC)c3)c12 | 7% | . | -23% | 2% | -8%[60.1 µM]
COc1cc(NC(=O)C2CCN(C(=O)c3sc4nc[nH]c(=O)c4c3C)CC2)cc(OC)c1OC | -14% | . | 2% | 8% | 1%[60.1 µM]
SMILES | Pol iota inh | L3MBTL1 block | Pol eta inh | Pol beta inh | POLK inh
C/C(=N\NC(=O)c1ccc(N2CCCC2=O)cc1)c1ccccc1 | 42% | . | -17% | 24% | -7%
C=CCn1c(SCC(=O)c2cccs2)nc2sc(C)c(C)c2c1=O | -2% | 5% | 13% | ? | -10%
O=C(C(c1ccccc1)c1ccccc1)N1CCN(CCN2C(=O)c3cccc4cccc(c34)C2=O)CC1 | 16% | 0% | -12% | 18% | -20%
Cc1ccccc1C(=O)N1CCc2cc(-c3nc(NC(=O)Cc4ccc5c(c4)OCO5)sc3C)ccc21 | 4% | ? | 1% | 0.25µM* | -16%
CC(=O)Nc1ccc(S(=O)(=O)O)c(OC(C)=O)c1 | ? | . | -5% | . | -34%
CC(C)OC(=O)/C(C#N)=C/c1ccc(-c2ccc(Cl)c(Cl)c2)o1 | -26% | . | 0% | 11% | -3%
O=c1cc(CSc2nnnn2-c2ccccc2)[nH]c2[nH]n(-c3ccccc3)c(=O)c12 | ? | -25%[11.4 µM] | 13% | -8% | 40µM*
Cc1cccc(N2CCn3c2nc2c3c(=O)n(CCCc3ccccc3)c(=O)n2C)c1 | -3% | . | -10% | 89µM* | -29%
COc1cc(OC)cc(C(=O)N/N=C\c2ccoc2)c1 | ? | . | ? | 28µM* | -29%
CC(NC(=O)/C(C#N)=C/c1ccc([N+](=O)[O-])o1)c1ccccc1 (configuration not stated) | 20µM* | . | 50µM* | 40µM* | -38%
Oc1ccc(NCc2ccccc2OCc2ccccc2F)cc1 | 10µM* | ? | 50µM*! | 23% | -22%
O=C1NC(=S)N/C1=C/c1cccn1-c1ccc([N+](=O)[O-])cc1 | 56µM* | ? | ? | 7.9µM* | ?
C[C@@H]1CN(S(=O)(=O)C(C)(C)C)[C@H](CCO)/C1=C\c1ccccc1 | 32% | . | -17% | . | -1%
COCCCn1c2nc3ccccc3nc2c2c(=O)n(Cc3ccc(Cl)cc3)cnc21 | 14% | 9% | 1% | 1% | 1%
O=c1[nH]cc(C#Cc2ccccc2)c2ncncc12 | 14% | . | . | . | -18%
CSc1ccc(C(c2c(C)[nH][nH]c2=O)c2c(C)[nH][nH]c2=O)cc1 | ? | -3% | -4% | 16% | -12%
CCS(=O)(=O)N1Cc2ccccc2CC1C(=O)NCCc1ccccc1 (configuration not stated) | ? | . | -14% | 50µM* | -7%
Cc1ccc(C(=O)Nc2ccc3c(c2)N(C)C(=O)c2ccccc2S3)cc1F | -8% | . | -6% | ? | -11%[60.1 µM]
COc1ccc2[nH]c3c4c(ccc3c2c1)C(=O)C=CC4=O | 32µM* | 1% | ? | -5% | -24%
CC(=O)NC1C(=O)N(CCN2CCOCC2)c2ccc(C)cc21 (configuration not stated) | -14% | . | 25µM* | ? | -10%
CCN(CC)c1ccc(/C=C/C2=C3C=CC=CC3NC=C2)cc1 (configuration not stated) | 1.3µM* | . | . | . | -20%
Cc1nc(NC(=O)CCl)sc1C(=O)N(C)C | -8% | 3% | 9% | 21% | -1%
C[C@](N)(Cc1ccc(O)c(O)c1)C(=O)O | 25µM* | ? | ? | 1.1µM* | 2.7µM*!
COC1OC2COC(c3ccccc3)OC2C(O)C1NC(C)=O (configuration not stated) | 33% | . | -22% | . | 16%
CC(C)NC(=O)N1CC[C@@]2(CCCN(S(C)(=O)=O)C2)C1 | . | . | . | . | 3%[60.1 µM]
O=S(=O)(c1ccc(-c2ccon2)s1)N1CCN(c2ccncc2)CC1 | 40µM* | . | -35% | 13% | -6%
COc1cccc(C2c3[nH]c4ccccc4c3C[C@H]3C(=O)N(C4CC4)CC(=O)N23)c1 (some centres not stated) | 32µM* | . | ? | 1% | 6%
